Source: PubChem BioAssay
Shown are actives, neighbours in structure and some others; about 4.1% of the full set was active somewhere.
tim10-1 inh: tim10-1 yeast growth inhibition; S. cerevisiae tim10-1 ts strain growth, BacTiter-Glo, 24 h; inhibition, % at 20 µM; hit rate 2.2% among 330,000; AID 463190;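 active = inhibition of at least 40%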;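 note: mutant grown at 25 °C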
NALP1 inh: blocks the NALP1 inflammasome reconstituted in yeast | hit rate 0.61% among 280,000 | inhibition, % at 10 µM | S. cerevisiae NALP1/ASC/caspase-1 growth, X-gal OD620, 72 h | AID 2071; in the data active = inhibition mostly above about 24%, no sharp cut-off; inactive = mostly below about 32%
tim23-1 inh: growth inhibitors of tim23-1 mutant yeast. S. cerevisiae tim23-1 growth, BacTiter-Glo luminescence, 24 h. inhibition, % at 20 µM. hit rate 1.3% among 330,000. AID 463212;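 active = growth inhibition of the mutant yeast at or above 50%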;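 note: temperature-sensitive mutant grown at 25 °C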
TIM10 inh: inhibits growth of TIM10 yeast strain. inhibition, % at 10 µM. hit rate 1.4% among 330,000. S. cerevisiae TIM10 strain growth, BacTiter-Glo luminescence, 24 h. AID 463195;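 active = inhibition of 40% or more at the single tested concentration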;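 note: wild-type TIM10 isogenic control strain grown at permissive 25 °C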
NALP3 yeast inh: inhibitors of NALP3 inflammasome in yeast. hit rate 0.39% among 330,000. Yeast reconstituted NLRP3/ASC/caspase-1, beta-gal luminescence, 24 h. inhibition, % at 10 µM;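 active = inhibition of 50% or more; inactive = inhibition below 50%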
NALP3 yeast conf: confirmation of NALP3 inhibitors in yeast | shares compounds with NALP3 yeast inh | inhibition, % at 10 µM | AID 435006 | yeast expressing human NALP3, luminescence | hit rate 81% among 1,300; in the data active = inhibition above about 48%
Casp1-ASC yeast: caspase-1-ASC yeast counter-screen hit; shares compounds with NALP3 yeast inh; yeast expressing Caspase-1-ASC, luminescence counter screen; inhibition, % at 10 µM; hit rate 66% among 1,000; AID 488784
NALP3 retest: retest-confirmed inhibitor of NALP3 in yeast; hit rate 53% among 1,000; yeast expressing human NALP3, luminescence read-out; inhibition, % at 10 µM; shares compounds with NALP3 yeast inh
tim10-1 confirm: tim10-1 yeast growth inhibition, confirmed. shares compounds with tim10-1 inh. S. cerevisiae tim10-1 ts strain growth, BacTiter-Glo, 24 h. inhibition, % at 20 µM. hit rate 56% among 7,400;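 active = inhibition of yeast growth at or above a set limit in either of two repeat tests at 20 µM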;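 note: tim10-1 mutant grown at permissive 25 °C to find synthetic lethal compounds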
tim10 confirm: TIM10 yeast growth inhibition, confirmed. shares compounds with TIM10 inh. S. cerevisiae tim10 strain growth, BacTiter-Glo luminescence, 24 h. inhibition, % at 10 µM. hit rate 63% among 4,600. AID 463215;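 active = inhibition of yeast growth at or above a set limit in either of two replicates at 10 µM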; note: this counterscreen used the strain with wild-type TIM10
tim23-1 confirm: confirmation of tim23-1 mutant yeast growth inhibitors; shares compounds with tim23-1 inh; S. cerevisiae tim23-1 growth, BacTiter-Glo luminescence, 24 h; inhibition, % at 20 µM; hit rate 83% among 4,400; AID 463218;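 active = inhibition above about 39% in either of two replicate wells at 20 µM, limit read from the data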;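 note: temperature-sensitive tim23-1 mutant grown at 25 °C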
A number is an active result; n = inactive; x = no result shown. Cut-off read from the data, not from the text of the source, unless noted: active = inhibition above about 50%; inactive = the rest.

SMILES	tim10-1 inh	NALP1 inh	tim23-1 inh	TIM10 inh	NALP3 yeast inh	NALP3 yeast conf	Casp1-ASC yeast	NALP3 retest	tim10 confirm	others
O=C(O)/C=C/c1ccc2c(-c3ccccc3)onc2c1	n	n	n	n	n	x	x	x	x
C=CCNC(=O)/C(C#N)=C/c1ccc(SC)cc1	n	n	n	n	n	x	x	x	x
CC(/C=N/NC(=O)c1cccs1)=C\c1ccccc1	n	n	53.5	n	53.8	69.1	62.7	52.5	x	tim23-1 confirm=48.0
O=C1c2ccccc2C(=O)C12OC2c1ccc(Cl)cc1 (stereo not given)	n	n	n	n	n	n	x	x	x
O=C(NN1C(=O)c2cc(Br)ccc2NC1c1ccccc1Cl)c1ccncc1 (stereo not given)	n	n	n	n	n	x	x	x	x
Cn1c(=O)c(C(=O)NNC(=O)c2ccc(Br)cc2)c(O)c2ccccc21	n	n	n	63.6	60.2	78.5	x	x	58.7
CC(=O)c1ccc(N2CCN(C(=O)[C@H](C)NC(=O)c3ccccc3Cl)CC2)cc1	n	n	n	n	n	x	x	x	x
CCNC(=O)c1c(O)c2ccccc2[nH]c1=O	n	n	54	n	68	79	53	71	x	tim23-1 confirm=41
O=C(Cn1ccc([N+](=O)[O-])n1)Nc1ccccn1	n	n	n	n	n	x	x	x	x
COc1ccc(C2=NOC(C(=O)NCc3cccnc3)C2)cc1 (stereo not given)	n	n	n	n	n	x	x	x	x
CN1Cc2c(N3CCOCC3)nc3sc(C#N)c(N)c3c2CC1(C)C	n	n	n	n	n	x	x	x	x
O=C(Nc1nc2c(s1)CCCC2)c1cccs1	44.1	n	n	44.1	50.3	55.5	87.8	71.8	n	tim10-1 confirm=29.5
COc1ccc(-c2cc(=O)c3ccccc3s2)cc1	n	n	52	42	66	66	54	66	44	tim23-1 confirm=54
O=c1c2sc(-c3ccccc3)cc2nc2n1CCC2	64	n	n	78	55	n	n	n	73	tim10-1 confirm=65
O=C(N/N=C/c1coc2ccccc2c1=O)c1cc(O)cc(O)c1	n	n	n	n	n	x	x	x	x
COc1ccc(-n2cnc3cc(NC(=O)c4ccco4)ccc32)cc1	n	n	n	66	58	80	62	70	54
COc1ccc(C)cc1S(=O)(=O)NNc1nc(C)cc(C)n1	n	x	n	n	n	x	x	x	x
COc1ccc(C(=O)c2ccc(OC)c(OC)c2)cc1OC	n	n	n	n	n	x	x	x	x
CCCCCCCCCCCCCCCC[n+]1ccc(C(N)=O)cc1	n	96	n	48	53	n	x	x	n
Cc1cc(C)cc(C(=O)/C=C2\NC(=O)CS2)c1	n	n	n	49.6	66.2	77.3	79.5	71.0	33.8
Cc1nc(Nc2nc3c(c(=O)[nH]2)CCC3)nc2ccccc12	60	x	64	83	77	71	n	n	75	tim10-1 confirm=72;tim23-1 confirm=62
Cc1cccc(C(=O)O/N=C(\N)c2ccc(Cl)cc2)c1	n	n	n	n	n	x	x	x	x
CCOc1ccc(S(=O)(=O)N(CC)CC(=O)NCc2cccnc2)cc1C	n	n	n	n	n	x	x	x	x
Cc1nc2sc3c(c2c(=O)o1)CCCC3	n	n	n	n	n	x	x	x	x
O=c1c2ccc(Cl)cc2nc(-c2ccc([N+](=O)[O-])cc2)n1O	n	n	54.6	63.0	57.4	81.4	62.2	53.8	44.6	tim23-1 confirm=62.8
SMILES	tim10-1 inh	NALP1 inh	tim23-1 inh	TIM10 inh	NALP3 yeast inh	NALP3 yeast conf	Casp1-ASC yeast	NALP3 retest	tim10 confirm	others
CN1CCSc2ccc(C(=O)Nc3cccc(F)c3)cc21	n	n	67.9	47.1	66.7	82.5	x	x	50.9	tim23-1 confirm=70.8
CC(C)(C)n1nc(-c2ccc(Cl)cc2)c2c(N)ncnc21	n	n	62.8	50.2	87.7	93.5	95.2	90.0	47.1	tim23-1 confirm=61.8
CC(C)N=c1cc2n(-c3ccc(Cl)cc3)c3ccccc3nc-2cc1Nc1ccc(Cl)cc1	41	x	58	n	56	68	x	x	x	tim10-1 confirm=n;tim23-1 confirm=57
COCCCNC(=S)NC(=O)c1ccc(C)cc1	n	n	n	n	n	x	x	x	x
Cc1ccc(C#N)c(SCC(=O)Nc2nccs2)n1	n	n	n	n	n	x	x	x	x
O=C(Nc1cccc(S(=O)(=O)N2CCCC2)c1)c1ccc2ccccc2n1	47	n	n	43	n	n	x	x	39	tim10-1 confirm=36
CCC(=O)c1ccc(OCC(=O)OCC(=O)Nc2sccc2C(N)=O)cc1	n	n	n	n	n	x	x	x	x
O=C(CSCc1c(F)cccc1Cl)Nc1ccccc1C(=O)N1CCOCC1	n	n	n	n	n	x	x	x	x
COc1ccc(N2CCN(C(=O)Nc3cccc(C(F)(F)F)c3)CC2)cc1	54.6	n	n	49.0	n	n	x	x	n	tim10-1 confirm=40.6
CO/N=C/CC(=O)c1ccc(-c2ccccc2)cc1	n	n	n	n	n	x	x	x	x
Cn1c2c(c(=O)n(C)c1=O)C(C(F)(F)F)(C(F)(F)F)N=C(c1ccc(Cl)cc1)N2	61	n	59	n	54	92	77	88	x	tim10-1 confirm=59;tim23-1 confirm=51
CCCCOc1ccc(CSCCNC(=S)Nc2ccccc2)cc1	n	n	n	42	54	60	62	n	n
O=C(Nc1nc(N2C(=O)c3ccccc3C2=O)n(-c2ccccc2)n1)c1ccc(Cl)cc1	n	n	n	n	n	x	x	x	x
Cc1ccc(-c2nn(C(C)(C)C)c3ncnc(NS(=O)(=O)c4ccc([N+](=O)[O-])cc4)c23)cc1	n	n	n	n	n	x	x	x	x
Cc1ccc(-c2csc(NC(=O)c3ccc(Br)cc3)c2C(=O)O)cc1	81	61	84	82	91	96	95	88	93	tim10-1 confirm=82;tim23-1 confirm=89
CC(C)(C)n1cnc2cc(NC(=O)c3cccs3)ccc21	n	n	53	61	57	74	60	n	55	tim23-1 confirm=71
Cc1ccccc1NCN1C(=O)C2CCC(C)(C1=O)C2(C)C (stereo not given)	n	x	n	n	n	x	x	x	x
O=C(/C=C/c1c(F)cccc1Cl)c1ccc(O)cc1	n	n	n	73.8	91.0	87.2	58.2	n	61.8
COc1ccc(NC(=O)COc2ccc(/C=C/c3cc[n+](C)cc3)cc2OC)cc1	n	n	n	n	n	x	x	x	x
Fc1ccccc1CSc1nnc(-c2cnccn2)n1Cc1ccco1	n	n	n	n	n	n	x	x	x
CCOc1ccc(C2NC(=O)c3ccccc3O2)cc1 (stereo not given)	n	n	n	n	n	x	x	x	x
CCOc1ccccc1Nc1ncnc2ccc(Br)cc12	n	n	n	n	n	x	x	x	x
C=CCc1c(C)c(C#N)c2nc3ccccc3n2c1NCCN(C)C	49	33	n	80	54	81	78	n	85	tim10-1 confirm=60
